This passage reports Potency and outcome results from PubChem BioAssay (Tox21).

The structures appear in SMILES notation. Where “and” joins values, the source holds several entries; their conditions need not be identical. Equal values may be shown once. Unmarked numbers belong to inactive results. Records with an inconclusive call do not appear. Calls of active or inactive are those of the source. Unless noted, calls come from the whole dose curve; as a rule, active = well fitted curve in the direction sought with a large enough effect in the repeat runs; inconclusive = weak or mixed curves; inactive = no such curve, though single readings can be large; an effect the other way counts as inactive or inconclusive.

Assay [1] in a line: qHTS assay for small molecule agonists of the p53 signaling pathway - cell viability (AID 651633; calls by dose curve; note: nearly all actives have a fitted effect of over 30% in size; note: potency is the fitted concentration of half-maximal effect). The following applies: p53RE-bla HCT-116 viability, ATP luminescence, 16 h; series mostly up to 83.3 µM. A digest of the protocol:
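Viability counter-read: CellTiter-Glo luminescence (30 min, room temperature) in the same p53RE-bla plates. These plates had been exposed to compounds for 16 h at 37 C.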
(In general: Quantitative high-throughput screening tests each substance at several concentrations.)

A short description of assay [2]: qHTS assay for small molecules that induce genotoxicity in human embryonic kidney cells expressing luciferase-tagged ATAD5 - cell viability (AID 651634; calls by dose curve; note: nearly all actives have a fitted effect of over 25% in size). The following applies: HEK293T ATAD5-luc cells viability, CellTiter-Fluor, 15.5 h; series mostly up to 83.3 µM. The method in brief: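 Viability read: CellTiter-Fluor fluorescence, 30 min at 37C. Cells: HEK293T, luciferase-tagged ATAD5. Exposure: 15.5 hr, 37C, 5% CO2, compound or DMSO vehicle.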

Assay [3] in a line: qHTS assay for small molecule disruptors of the mitochondrial membrane potential - cell viability (AID 720634; calls by dose curve;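 note: human HepG2 liver cancer cells; nearly all actives have a fitted effect of over 20% in size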). The following applies: HepG2 viability, ATP luminescence (CellTiter-Glo), 1 h; series mostly up to 83.2 µM. The method in brief:
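HepG2, 1 hr compound, 37 C. ATP luminescence via CellTiter-Glo, 30 min RT, same well as m-MPI.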

A short description of assay [4]: qHTS assay for small molecule disruptors of the mitochondrial membrane potential (AID 720635). Note: potency is the fitted concentration of half-maximal effect. As to conditions: HepG2 mitochondrial membrane potential, Mito-MPS dye ratio; series mostly up to 83.2 µM. A digest of the protocol: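 Mitochondrial membrane potential tracked with Mito-MPS dye, red aggregates (ex 540/em 590 nm) against green monomers (ex 490/em 535 nm). Compound treatment 1 hr at 37C, dye 30 min in HepG2.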

Assay [5] in a line: qHTS assay to test for compound auto fluorescence at 590 nm (red) in HepG2 cells (AID 720674). The following applies: HepG2 autofluorescence, red 540/590 nm, 1 h; series mostly up to 91.3 µM. A digest of the protocol:
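Red autofluorescence (Ex/Em 540/590 nm, Rose Bengal sodium equivalents) was measured in HepG2 cells, 2,000 per well in MEM plus 10% FBS, plated overnight at 37 C. Readings were taken 1 hr after adding 23 nL compound or DMSO, at 37 C and 5% CO2.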

Assay [6] in a line: qHTS assay to test for compound auto fluorescence at 535 nm (green) in HepG2 cells (AID 720675). As to conditions: green autofluorescence 485/535 nm, 1 h; series mostly up to 91.3 µM.
Assay [7] can be described thus: qHTS assay to test for compound auto fluorescence at 460 nm (blue) in HEK293 cells (AID 720678). As to conditions: blue autofluorescence 405/460 nm; series mostly up to 91.3 µM. The method in brief: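 Blue read-out at excitation 405 nm and emission 460 nm follows overnight compound exposure of HEK293 cells at 37C in 5% CO2. Activity is given as auto fluorescence equivalency to triamterene.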

A short description of assay [8]: qHTS assay to test for compound auto fluorescence at 590 nm (red) in HEK293 cells (AID 720679). The following applies: red autofluorescence 540/590 nm; series mostly up to 91.3 µM. A digest of the protocol: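 Red channel, Ex/Em 540/590nm; signal expressed as equivalency to Rose Bengal sodium. HEK293, 2,000 cells/well, 10% dialyzed FBS; 23 nL compound pinned after 4-5 hr attachment; overnight 37C/5% CO2 before reading.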

Assay [9] in a line: qHTS assay to test for compound auto fluorescence at 535 nm (green) in HEK293 cell free culture (AID 720682). The following applies: cell-free medium, green autofluorescence 485/535 nm, active compounds read high; series mostly up to 91.3 µM. The method in brief:
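Green-channel intensity (Ex/Em 485/535 nm) was recorded from compound-treated wells containing only DMEM with 10% FBS. Fluorescein provided the equivalency standard.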

Assay [10] can be described thus: qHTS assay to test for compound auto fluorescence at 590 nm (red) in HEK293 cell free culture (AID 720683). The following applies: cell-free medium autofluorescence, Ex540/Em590 red; series mostly up to 91.3 µM. The method in brief:
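Red-channel autofluorescence of compounds in culture medium (DMEM, 10% FBS), no cells, measured at 540/590 nm. Rose Bengal sodium is the reference fluorophore for equivalence.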

Assay [11] in a line: qHTS assay to test for compound auto fluorescence at 590 nm (red) in HepG2 cell free culture (AID 720684). As to conditions: cell-free medium autofluorescence, red 540/590 nm; series mostly up to 91.3 µM. The method in brief:
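Plate contents were MEM with 10% FBS plus test compound or DMSO, no cells. Fluorescence was recorded with 540 nm excitation and 590 nm emission.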

The nature of assay [12]: qHTS assay to test for compound auto fluorescence at 460 nm (blue) in HepG2 cell free culture (AID 720685). As to conditions: Cell-free culture medium, blue autofluorescence 405/460 nm; series mostly up to 91.3 µM. A digest of the protocol: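 Compound (23 nL) or DMSO pinned into cell-free MEM with 10% FBS; blue fluorescence read at 405/460 nm excitation/emission, expressed as auto-fluorescence equivalency to triamterene.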

Assay [13] can be described thus: qHTS assay to test for compound auto fluorescence at 535 nm (green) in HepG2 cell free culture (AID 720686). The following applies: Cell-free medium, green autofluorescence 485/535 nm; series mostly up to 91.3 µM.
A short description of assay [14]: qHTS assay to test for compound auto fluorescence at 460 nm (blue) in HepG2 cells (AID 720687). As to conditions: autofluorescence 405/460 nm, 1 h; series mostly up to 91.3 µM. A digest of the protocol: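 Blue-channel autofluorescence (Ex/Em 405/460 nm, triamterene-equivalent) was measured after 1 hr compound exposure at 37 C, 5% CO2. Cells were HepG2, plated overnight at 37 C in MEM plus 10% FBS.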

Assay [15] addresses Glucocorticoid receptor (Homo sapiens) (UniProt P04150). Briefly: qHTS assay to identify small molecule agonists of the glucocorticoid receptor (GR) signaling pathway (AID 720691; active = well fitted activation curve with a large enough effect in the signal ratio in the repeat runs, not every such curve was filed as active; the % refers to the signal ratio). The following applies: GR-bla HeLa, beta-lactamase reporter ratio, 18 h; activation: at 62.4 µM (top of the series). A digest of the protocol: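 qHTS in GR-bla HeLa cells: 4 h settling at 37 C/5% CO2, 18 h compound incubation at 37 C, 2 h LiveBLAzer B/G FRET substrate at room temperature, fluorescence intensity measured.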

For assay [16] the target is unchanged. Briefly: qHTS assay to identify small molecule antagonists of the glucocorticoid receptor (GR) signaling pathway (AID 720692; active = well fitted inhibition curve with a large enough effect in the signal ratio in the repeat runs, not every such curve was filed as active; the % refers to the signal ratio; note: potency is the fitted concentration of half-maximal effect). As to conditions: GR-bla HeLa, beta-lactamase FRET ratio, dexamethasone-stimulated, 18 h; series mostly up to 58.5 µM. A digest of the protocol:
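Inhibition of glucocorticoid signalling is measured in HeLa cells with a GRE-controlled beta-lactamase reporter; cells are co-treated with compound and 5 nM dexamethasone (final) for 18 h before FRET substrate readout.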

The nature of assay [17]: qHTS assay to test for compound auto fluorescence at 535 nm (green) in HEK293 cells (AID 720680). As to conditions: green autofluorescence 485/535 nm; series mostly up to 91.3 µM.
Assay [18] can be described thus: qHTS assay to test for compound auto fluorescence at 460 nm (blue) in HEK293 cell free culture (AID 720681). The following applies: cell-free medium, autofluorescence 405/460 nm (blue); series mostly up to 91.3 µM. The method in brief:
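Blue fluorescence (Ex 405/Em 460 nm, triamterene-equivalent) was read immediately after pin transfer of compound or DMSO into medium (DMEM, 10% FBS) without cells.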

Assay [19] can be described thus: qHTS assay for small molecules that induce genotoxicity in human embryonic kidney cells expressing luciferase-tagged ATAD5 (AID 651632). Note: nearly all actives have a fitted effect of over 15% in size. As to conditions: HEK293T ATAD5-luciferase induction, 16 h; series mostly up to 83.3 µM. A digest of the protocol:
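Luminescent reporter readout, HEK293T ATAD5-luc line: 16 hr drug exposure (37C, 5% CO2) followed by Amplite, 30 min RT.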

Sequence of Glucocorticoid receptor (Homo sapiens) (P04150 whole entry, looked up): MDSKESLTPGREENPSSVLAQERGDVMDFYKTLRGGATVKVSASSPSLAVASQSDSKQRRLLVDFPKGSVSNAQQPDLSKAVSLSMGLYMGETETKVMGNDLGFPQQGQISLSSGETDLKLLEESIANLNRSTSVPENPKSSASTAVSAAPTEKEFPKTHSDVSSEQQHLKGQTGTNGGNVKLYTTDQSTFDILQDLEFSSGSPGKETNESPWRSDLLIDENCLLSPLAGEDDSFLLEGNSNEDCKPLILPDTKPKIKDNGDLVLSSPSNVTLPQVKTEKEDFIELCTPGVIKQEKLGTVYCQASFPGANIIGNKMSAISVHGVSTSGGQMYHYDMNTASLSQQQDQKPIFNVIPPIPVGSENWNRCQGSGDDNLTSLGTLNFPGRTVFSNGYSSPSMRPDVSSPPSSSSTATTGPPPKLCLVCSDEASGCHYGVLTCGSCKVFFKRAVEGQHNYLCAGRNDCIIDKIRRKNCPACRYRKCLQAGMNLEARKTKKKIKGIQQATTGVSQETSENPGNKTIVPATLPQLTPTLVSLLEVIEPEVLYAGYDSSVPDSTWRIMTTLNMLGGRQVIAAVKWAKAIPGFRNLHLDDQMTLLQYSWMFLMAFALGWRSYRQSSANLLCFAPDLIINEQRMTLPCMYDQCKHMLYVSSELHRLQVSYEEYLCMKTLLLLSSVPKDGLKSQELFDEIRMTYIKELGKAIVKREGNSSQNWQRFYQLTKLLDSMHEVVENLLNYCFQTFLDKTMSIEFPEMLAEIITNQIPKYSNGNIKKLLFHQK

`CCCCCC/C(C=O)=C\c1ccccc1`: the Potency entry in assay [1], in assay [2], in assay [3], in assay [4], in assay [15] and in assay [16] was “inactive” each time. In addition, the call in [5], in assay [6], in assay [7], in [8], in assay [9] and in assay [10] was inactive. Besides, the molecule was called inactive in assay [11], in [12], in [13] and in [14].

As for `COc1ccc2cc([C@H](C)C(=O)O)ccc2c1`, the Potency result in assay [1], in [2], in [3] and in assay [4] was “inactive” in each case. Also, the molecule was called inactive in assay [6], in [7], in [8], in assay [17], in [18] and in assay [9]. Moreover, the molecule was classed as inactive in assay [11], in [12], in assay [13] and in assay [14].

For the molecule `CCN(CC)c1ccc(C(=O)c2ccccc2C(=O)O)c(O)c1`, the Potency entry in assay [1], in assay [2], in assay [3], in [15] and in assay [16] was “inactive” each time. Also, the call in assay [6], in [7], in assay [8], in [18], in assay [9] and in assay [10] was inactive. For the same molecule, the outcome in assay [11], in assay [12], in assay [13] and in assay [14] was inactive.

As to `CCCCCCCCC/C=C/CC1CC(=O)OC1=O` (configuration not stated), the Potency result in assay [1], in [2], in [3] and in [15] was “inactive” each time. Further, the outcome in assay [6], in assay [7], in [8], in assay [9], in [11] and in assay [12] was inactive. Besides, the result in assay [13] and in [14] was inactive. For the same molecule, in assay [16], the Potency is 49 µM (active).

Turning to `O=C(O)CCCCCCCCCCC(=O)O`, the molecule was classed as inactive in assay [19], in [5], in assay [6], in assay [7], in assay [8] and in [17]. Also, the result in assay [18], in assay [9], in assay [11], in [12], in [13] and in assay [14] was inactive. Further, the Potency result in assay [1], in assay [3], in [4], in assay [15] and in assay [16] was “inactive” in each case.

Regarding `CC[C@H](C)C(=O)O[C@H]1C[C@@H](C)C=C2C=C[C@H](C)[C@H](CC[C@@H]3C[C@@H](O)CC(=O)O3)[C@H]21`, the Potency in assay [1] is 29.8 µM (active) and 69.6 µM (active); in assay [4], 18.8 µM (active) and 62 µM (active) and 60.8 µM (active); in [16], 21.3 µM (active). Moreover, in assay [3], the Potency entry was “inactive”. Further, the molecule was called inactive in assay [6], in assay [7], in assay [8], in [17], in [18] and in [9]. The result in assay [11], in assay [12], in assay [13] and in [14] was inactive.

`Cc1occc(=O)c1O`: the Potency entry in assay [1], in assay [3] and in assay [4] was “inactive” in each case. The outcome in assay [5], in assay [6], in [7], in assay [8], in assay [17] and in [18] was inactive. The call in [9], in [10], in [11], in assay [12], in [13] and in [14] was inactive.

Take `CC(C)c1ccc(S(=O)(=O)O)cc1`: the molecule was called inactive in assay [19], in assay [6], in assay [7], in [8], in [17] and in assay [9]. The call in assay [10], in [11], in assay [12], in assay [13] and in assay [14] was inactive. In addition, the Potency result in assay [1], in [2], in [3] and in [4] was “inactive” in each case.

`CCCCCOC(C)=O`: the molecule was classed as inactive in [19], in [5], in [6], in assay [7], in assay [8] and in [17]. In addition, the molecule was classed as inactive in assay [18], in [9], in assay [11], in assay [12], in [13] and in assay [14]. Besides, the Potency entry in assay [1], in assay [2], in assay [3], in [4], in [15] and in assay [16] was “inactive” each time.
